# PubChem BioAssay (NCATS)
# Several values for one entry are separate records, joined by “and”; a condition that tells them apart may be missing. Identical values can stand only once. Inconclusive results are not listed. A number with no mark means an inactive call. Activity calls are given as the source filed them. The call rests on the fitted dose curve; in most records, active means well fitted curve in the direction sought with a large enough effect; inconclusive means small, poorly fitted or top-dose-only effect, or another doubt; inactive means no such curve, though single readings can be large; an effect the other way counts as inactive or inconclusive.
# What was measured:
# [1] = Quantitative highthroughput screen to assess conditional lethalithy of P12 Ichikawa cells grown in Human Plasma-Like Medium with dialyzed fetal bovine serum (HPLM+ds) (AID 1963879); conditions: Potency: viability; further: nearly all actives have a fitted effect of over 35% in size; on viability: series mostly up to about 46 µM
# How it was run: (§1)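 Each medium arm—HPLM with 10% dialyzed FBS, or RPMI1640 with 5 mM glucose and 10% untreated or dialyzed FBS—was screened against an 11-point, 3-fold compound titration for 48 h at 37 °C, with CellTiter-Glo luminescence as endpoint.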
# [2] = Quantitative highthroughput screen to assess conditional lethalithy of P12 Ichikawa cells grown in RPMI1640 with dialyzed fetal bovine serum (RPMI+ds) (AID 1963880); conditions: Potency: P12-Ichikawa viability; further: nearly all actives have a fitted effect of over 35% in size;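 on viability: 100% = DMSO wells and 0% = empty wells on each plate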
# How it was run: as §1
# [3] = Quantitative highthroughput screen to assess conditional lethalithy of P12 Ichikawa cells grown in RPMI1640 with untreated serum (RPMI+s) (AID 1963881); conditions: Potency: viability; further: nearly all actives have a fitted effect of over 35% in size;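 on viability: series mostly up to about 46 µM; 100% = DMSO wells and 0% = empty wells without cells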
# How it was run: as §1
# [4] = Quantitative highthroughput screen to assess conditional lethalithy of SEM cells grown in RPMI1640 with unreated serum (RPMI+s) (AID 1963883); further: nearly all actives have a fitted effect of over 35% in size;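 on viability: 100% = DMSO wells and 0% = empty wells without cells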
# How it was run: as §1
# [5] = Quantitative highthroughput screen to assess conditional lethalithy of SEM cells grown in RPMI1640 with dialyzed fetal bovine serum (RPMI+ds) (AID 1963884); further: nearly all actives have a fitted effect of over 35% in size;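 on viability: series mostly up to about 46 µM; 100% = DMSO control wells and 0% = empty wells without cells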
# How it was run: as §1
# [6] = Quantitative highthroughput screen to assess conditional lethalithy of SEM cells grown in Human Plasma-Like Medium with dialyzed fetal bovine serum (HPLM+ds) (AID 1963882); further: nearly all actives have a fitted effect of over 35% in size; on viability: series mostly up to about 46 µM
# How it was run: as §1
# [7] = Cellular viability qHTS for adrenocortical cancer (ACC) cell line NCI-H295R (AID 1963990); further: nearly all actives have a fitted effect of over 60% in size
# How it was run: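 IC50 and maximal efficacy derive from four-parameter logistic modelling of titration curves, with reads scaled between DMSO-only wells (0%) and doxorubicin hydrochloride (100% inhibition). Compounds spanned up to 46 uM over 48 h.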
# [8] = Cellular viability qHTS for adrenocortical cancer (ACC) cell line SW-13 (AID 1963989); conditions: SW-13 ACC cells viability, CellTiter-Glo, 48 h; activity (max response): stronger effect = lower value; further: nearly all actives have a fitted effect of over 65% in size;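 on activity (max response): cells grown in serum-free medium with ITS supplement; on the % scale 0 is the no-effect control and ±100 the full control effect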
# How it was run: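 Luminescent ATP read-out (CellTiter-Glo, 20 min at room temperature) measured metabolically competent SW-13 cells after 48 h compound treatment. Final concentrations spanned up to 46 uM; bortezomib served as positive control.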
# Potency means the concentration at half of the fitted maximal effect.
smiles,measurement,setting,value
COc1cc2c(cc1OC)[C@@H]1Cc3ccc(OC)c(OC)c3CN1CC2,Potency,[1],inactive
same,Potency,[2],inactive
same,Potency,[3],inactive
same,Potency,[4],inactive
same,Potency,[5],inactive
O=c1[nH]c(=O)n([C@H]2C[C@@H](O)[C@@H](CO)O2)cc1C(F)(F)F,Potency,[1],1.18 µM (active)
same,Potency,[3],3.72 µM (active)
same,Potency,[4],9.35 µM (active)
same,Potency,[5],1.87 µM (active)
Cc1cc(N2CCOCC2)cc2[nH]c(-c3c(NC[C@@H](O)c4cccc(Cl)c4)cc[nH]c3=O)nc12,Potency,[1],inactive
same,Potency,[6],1.48 µM (active)
same,Potency,[4],1.66 µM (active)
same,Potency,[5],1.87 µM (active)
same,Potency,[7],5.01 µM (active)
NC(=O)c1cnc(N[C@@H]2CCCC[C@@H]2N)nc1Nc1cccc(-n2nccn2)c1,Potency,[2],inactive
same,Potency,[6],11.7 µM (active)
same,Potency,[7],25.1 µM (active)
Cc1nc(Nc2ncc(C(=O)Nc3c(C)cccc3Cl)s2)cc(N2CCN(CCO)CC2)n1,Potency,[1],1.87 µM (active)
same,Potency,[8],1.84 µM (active) and 1.41 µM (active)
same,Potency,[7],20.6 µM (active) and 25.1 µM (active)
CCCC1OC2C[C@@H]3[C@H]4CCC5=CC(=O)C=C[C@]5(C)[C@H]4C(O)C[C@]3(C)[C@]2(C(=O)CO)O1 (stereo partly drawn),Potency,[2],0.0132 µM (active)
same,Potency,[4],0.187 µM (active)
same,Potency,[5],0.132 µM (active)
same,activity (max response),[8],-12.3%
COc1cc(OC)c(C=CS(=O)(=O)Cc2ccc(OC)c(NCC(=O)O)c2)c(OC)c1,Potency,[1],0.264 µM (active)
same,Potency,[2],0.166 µM (active)
same,Potency,[3],0.235 µM (active)
same,Potency,[4],0.209 µM (active)
same,Potency,[5],0.118 µM (active)
CC(C)OC(=O)[C@H](C)N[P@](=O)(OC[C@H]1O[C@@H](n2ccc(=O)[nH]c2=O)[C@](C)(F)[C@H]1O)Oc1ccccc1,Potency,[2],4.69 µM (active)
same,Potency,[4],6.62 µM (active)
same,Potency,[5],8.33 µM (active)
COc1cc([C@@H]2c3cc4c(cc3[C@@H](O[C@@H]3O[C@@H]5CO[C@@H](c6cccs6)O[C@@H]5[C@H](O)[C@@H]3O)[C@H]3COC(=O)[C@H]23)OCO4)cc(OC)c1O,Potency,[3],0.743 µM (active)
CON=C(C(=O)N[C@@H]1C(=O)N2C(C(=O)OCOC(=O)C(C)(C)C)=C(C=Cc3scnc3C)CS[C@H]12)c1csc(N)n1,Potency,[3],14.8 µM (active)
same,Potency,[6],inactive
same,Potency,[4],9.35 µM (active)
Cc1onc(-c2ccccc2)c1C(=O)N[C@@H]1C(=O)N2[C@@H](C(=O)O)C(C)(C)S[C@@H]12,Potency,[2],1.05 µM (active)
same,Potency,[3],1.32 µM (active)
same,Potency,[6],inactive
same,Potency,[5],inactive
COc1cc(C(=O)NS(=O)(=O)c2ccccc2C)ccc1Cc1cn(C)c2ccc(NC(=O)OC3CCCC3)cc12,Potency,[1],inactive
same,Potency,[6],20.9 µM (active)
same,Potency,[7],28.2 µM (active)
C[C@@H](Oc1cc(-c2cnn(C3CCNCC3)c2)cnc1N)c1c(Cl)ccc(F)c1Cl,Potency,[2],18.7 µM (active)
same,Potency,[3],16.6 µM (active)
same,Potency,[4],9.35 µM (active)
same,Potency,[7],3.16 µM (active)
CNC(=O)c1cccc(-c2ccc3c(N4CCOC[C@H]4C)nc(N4CCOC[C@H]4C)nc3n2)c1,Potency,[1],0.0743 µM (active)
same,Potency,[6],0.264 µM (active)
same,Potency,[4],2.64 µM (active)
same,Potency,[5],0.469 µM (active)
COC(=O)C=CC(=O)OC,Potency,[1],0.935 µM (active)
same,Potency,[2],1.48 µM (active)
same,Potency,[3],2.64 µM (active)
same,Potency,[4],1.32 µM (active)
same,Potency,[5],2.64 µM (active)
CNc1nc(-c2ccc3c(N)n[nH]c3c2)cc(N2C[C@@H](C(=O)NC3CCCCC3)CC[C@@H]2C)n1,Potency,[1],23.5 µM (active)
same,Potency,[3],16.6 µM (active)
same,Potency,[6],16.6 µM (active)
same,Potency,[5],18.7 µM (active)
COc1cc2c(cc1O)CCC1C2CC[C@@]2(C)C1CC[C@@H]2O (stereo partly drawn),Potency,[3],2.64 µM (active)
CS(=O)(=O)Oc1ccc2c(NC(N)=O)c(C(=O)c3ccc(Cl)cc3Cl)oc2c1,Potency,[6],inactive
same,Potency,[4],inactive
same,Potency,[5],inactive
same,activity (max response),[8],-2.55%
same,Potency,[7],inactive
C=CC(=O)Nc1ccc(F)c(-c2ncnc3[nH]cc(C(=O)OCC)c23)c1,Potency,[8],22.4 µM (active)
C[C@H](Nc1ncnc2nc[nH]c12)c1cc2ccc(F)cc2nc1-c1ccccn1,activity (max response),[8],-8.13%
COc1c(N2C[C@@H]3CCCN[C@H]3C2)c(F)cc2c(=O)c(C(=O)O)cn(C3CC3)c12,activity (max response),[8],-9.27%
CCOc1ccc2nc(S(N)(=O)=O)sc2c1,activity (max response),[8],-20.8%
CCCCCC=CCC=CCCCCCCCC(=O)OCC,activity (max response),[8],-4.47%
CCCCC1C(=O)N(c2ccccc2)N(c2ccccc2)C1=O,activity (max response),[8],-21.3%
C[C@]12CC[C@@H]3c4ccc(O)cc4CC[C@H]3[C@H]1CC[C@H]2O,Potency,[4],18.7 µM (active)
same,Potency,[5],20.9 µM (active)
CN(C)CCOc1ccc(C(=C(CCCl)c2ccccc2)c2ccccc2)cc1,Potency,[6],5.9 µM (active)
same,Potency,[4],3.32 µM (active)
CC(C)=CCCC(C)=CCCC(C)=CCSc1ccccc1C(=O)O,Potency,[6],6.62 µM (active)
same,Potency,[4],6.62 µM (active)
same,Potency,[5],11.8 µM (active)
NC[C@H]1O[C@H](O[C@H]2[C@H](O)[C@@H](O[C@H]3O[C@H](CO)[C@@H](O)[C@H](N)[C@H]3O)[C@H](N)C[C@@H]2N)[C@H](N)C[C@@H]1O,activity (max response),[8],4.38%
CCOC(=O)COc1ccc2c(C)c(CCN(CC)CC)c(=O)oc2c1Cl,activity (max response),[8],0.298%
Fc1ccc([C@@H]2CCNC[C@H]2COc2ccc3c(c2)OCO3)cc1,Potency,[3],14.8 µM (active)
same,Potency,[4],14.8 µM (active)
same,Potency,[5],14.8 µM (active)
same,activity (max response),[8],-15.4%
CN1CCN(CCCN2c3ccccc3Sc3ccc(Cl)cc32)CC1,Potency,[3],8.33 µM (active)
same,Potency,[5],inactive
c1ccc(-c2ccc(C(c3ccccc3)n3ccnc3)cc2)cc1 (stereo not drawn),Potency,[8],18.4 µM (active)
C/C(O)=C(\C#N)C(=O)Nc1ccc(C(F)(F)F)cc1,activity (max response),[8],-8.43%
Cc1cc(=O)c2c(O)c3c(O)cc(=O)c4c3c3c(cc(O)c1c23)C(C)(C)C=4O,Potency,[6],inactive
same,Potency,[5],inactive
same,Potency,[8],1.78 µM (active)
same,Potency,[7],2.24 µM (active)
Nc1cc(COc2c(Cl)cc(C[C@H](N)C(=O)O)cc2Cl)c2oc(-c3ccccc3)nc2c1,activity (max response),[8],4.08%
CS(=O)(=O)OCCCCOS(C)(=O)=O,Potency,[4],20.9 µM (active)
same,Potency,[5],20.9 µM (active)
same,activity (max response),[8],4.16%
same,Potency,[7],inactive
CO[C@H]1C[C@@H]2CC[C@@H](C)[C@@](O)(O2)C(=O)C(=O)N2CCCC[C@@H]2C(=O)O[C@H]([C@H](C)C[C@@H]2CC[C@H](OCCO)[C@H](OC)C2)CC(=O)[C@H](C)C=C(C)[C@@H](O)[C@@H](OC)C(=O)[C@H](C)C[C@H](C)C=CC=CC=C1C,Potency,[6],0.59 µM (active)
O=C(Nc1cccc(C(F)(F)F)c1)c1cccc2cc(Oc3cc(CO)ncn3)ccc12,activity (max response),[8],9.86%
C[C@@H](Oc1ccc2[nH]nc(C=Cc3cnn(CCO)c3)c2c1)c1c(Cl)cncc1Cl,Potency,[4],0.264 µM (active)
O=C(NC1CCN(CCc2c[nH]c3ccccc23)CC1)c1ccccc1,activity (max response),[8],-18.1%
CCOC(=O)Nc1ccc2c(c1)N(C(=O)CCN1CCOCC1)c1ccccc1S2,activity (max response),[8],-13.5%
COc1cc2c(NC3CCN(C4CCCCC4)CC3)nc(N3CCCN(C(C)C)CC3)nc2cc1OCCCN1CCCCC1,Potency,[8],3.16 µM (active)
CO[C@H]1/C=C\O[C@@]2(C)Oc3c(C)c(O)c4c(O)c(c5c(nc6cc(C)ccn65)c4c3C2=O)NC(=O)C(C)=CC=C[C@H](C)[C@H](O)[C@@H](C)[C@@H](O)[C@@H](C)[C@H](OC(C)=O)[C@H]1C,Potency,[6],18.7 µM (active)
same,Potency,[5],14.8 µM (active)
Cc1ccc(NC(=O)Nc2cc(C(F)(F)F)ccc2F)cc1Nc1ccc2c(c1)NC(=O)C2=Cc1ccc[nH]1,Potency,[6],18.7 µM (active)
same,Potency,[4],18.7 µM (active)
same,Potency,[5],16.6 µM (active)
COc1cc2nc(-c3cc(F)ccc3O)nc(N[C@@H]3CNC[C@@H]3C(C)(C)O)c2cc1OC,Potency,[6],0.332 µM (active)
same,Potency,[4],0.469 µM (active)
CC(C)n1c(/C=C/[C@@H](O)C[C@@H](O)CC(=O)O)c(-c2ccc(F)cc2)c2ccccc21,activity (max response),[8],5.25%
CC(C)(C)C[C@H]1N[C@@H](C(=O)NC2CCC(O)CC2)[C@H](c2cccc(Cl)c2F)[C@@]12C(=O)Nc1cc(Cl)ccc12 (stereo partly drawn),Potency,[8],25.1 µM (active)
COc1ccc2nc(NC(=O)Nc3ccccc3)sc2c1,activity (max response),[8],-20%
CCCCC[C@H](O)C=C[C@H]1[C@H](O)CC(=O)[C@H]1CCCCCCC(=O)O,Potency,[4],4.18 µM (active)
OC1CCC([C@H](O)C[C@H]2c3c(F)cccc3-c3cncn32)CC1 (stereo partly drawn),activity (max response),[8],-0.756%
CCCNC(=O)c1cn2ncnc(Nc3cc(C(=O)NC4CC4)ccc3C)c2c1C,activity (max response),[8],7.33%
Cc1ccc2c(c1)c1c3n2CCNC3CCC1 (stereo not drawn),activity (max response),[8],-5.85%
CNC(=O)c1ccc(Nc2cc(Nc3ccccc3S(=O)(=O)C(C)C)c3cc[nH]c3n2)nc1,Potency,[3],1.87 µM (active)
same,Potency,[4],1.48 µM (active)
same,Potency,[5],1.05 µM (active)
O=C1CC2(CCCC2)CC(=O)N1CCNCC1COc2ccccc2O1 (stereo not drawn),activity (max response),[8],6.61%
CC1=C(C(=O)OC(C)C)C(c2cccc([N+](=O)[O-])c2)C(C(=O)OC2CN(C(c3ccccc3)c3ccccc3)C2)=C(N)N1 (stereo not drawn),activity (max response),[8],-4.04%
CC(=O)[C@@]1(O)CC[C@H]2[C@@H]3C[C@H](C)C4=CC(=O)C=C[C@]4(C)[C@@]3(F)[C@@H](O)C[C@@]21C,activity (max response),[8],3.6%
Cc1c(Cl)cccc1Nc1ccccc1C(=O)O,activity (max response),[8],-8.75%
CN1CCN(C2=Nc3ccccc3Sc3ccc(Cl)cc32)CC1,activity (max response),[8],-24.6%
same,Potency,[7],inactive
O=C(CCNNC(=O)c1ccncc1)NCc1ccccc1,activity (max response),[8],-0.798%
same,Potency,[7],inactive
Cc1cccc(C)c1NC(=O)c1ccc(N)cc1,activity (max response),[8],6.32%
same,Potency,[7],inactive
c1ccc(-c2nc[nH]c2-c2ccccc2)cc1,activity (max response),[8],-22.8%
same,Potency,[7],inactive
